We go through 40 compounds from PubChem BioAssay (Tox21).

Values joined by “and” are separate entries in the source; they are usually repeats but may differ in a detail not shown here. Equal entries are not always repeated. Results filed as inconclusive are left out. Entries that show only a call come without a potency. Active and inactive are the calls of the source. Calls come from the whole dose curve; as a rule, active = well fitted cell-killing curve with a large enough effect in the repeat runs; inconclusive = weak or mixed curves; inactive = no such curve, though single readings can be large or run the other way.
Potency is the fitted concentration of half-maximal effect.

A short description of the test: qHTS assay to identify small molecule agonists of the peroxisome proliferator-activated receptor delta (PPARd) signaling pathway - cell viability counter screen (AID 743211). Note: nearly all actives have a fitted effect of over 55% in size. The conditions noted are these: PPARd-bla HEK293H viability, CellTiter-Glo luminescence, 17 h; series mostly up to 62.6 µM. The source says:
U.S. Tox21 Program National Center for Advancing Translational Sciences [NCATS] NIH Chemical Genomics Center [NCGC] U.S. Environmental Protection Agency [EPA] National Institutes of Environmental Health Sciences [NIEHS] National Toxicology Program [NTP] U.S. Food and Drug Administration [FDA] Tox21 Assay Overview: The peroxisome proliferator-activated receptors (PPARs) are lipid-activated transcription factors of the nuclear receptor superfamily with three distinct subtypes namely PPAR alpha, PPAR delta (PPARd) and PPAR gamma. All these subtypes heterodimerizes with Retinoid X receptor (RXR) and have different physiological functions. […] To identify the compounds that activate PPAR-delta signaling, GeneBLAzer PPAR delta UAS-bla HEK293H cell line (Invitrogen, Carlsbad, CA, USA) containing a beta-lactamase reporter gene under the control of an Upstream Activator Sequence (UAS) was used to screen the Tox21 compound library. The cytotoxicity of the Tox21 compound library against the PPARd-bla cell line was tested in parallel by measuring the cell viability using CellTiter-Glo assay (Promega, Madison, WI) in the same wells.
Tox21 Assay Protocol Summary: PPARd-bla cells were dispensed at 3000 cells/6uL/well in 1536-well black wall/clear bottom plates using a Multidrop Combi (Thermo Fisher Scientific, Waltham, MA) dispenser. After the assay plates were incubated at 37 C and 5% CO2 for 5 h, 23 nL of compounds dissolved in DMSO, positive controls or DMSO only was transferred to the assay plate by a Pintool station (Kalypsys, San Diego, CA). The assay plates were incubated at 37C for 17 h. After 1 uL of LiveBLAzerTM B/G FRET substrate was added using a Bioraptr Flying Reagent Dispenser (FRD) workstation (Beckman Coulter, Indianapolis, IN, USA), the plates were incubated at room temperature for 2 h, and fluorescence intensity was measured by an Envision plate reader (PerkinElmer, Shelton, CT). For cell viability readout that measures cytotoxicity, 3 ul/well of CellTiter-Glo reagent was added into the assay plates using a Bioraptr FRD. After 30 min incubation at room temperature, the luminescence intensity in the plates was measured using a ViewLux plate reader (PerkinElmer).
For orientation: Quantitative high-throughput screening tests each substance at several concentrations.
With `O=C(c1ccccc1)c1ccc(O)cc1O`, the Potency result is “inactive”. On to `CCCc1c(OCCCCc2nn[nH]n2)ccc(C(C)=O)c1O`, for which the Potency entry is “inactive”. `Cc1c(C(N)=O)cc([N+](=O)[O-])cc1[N+](=O)[O-]`: the Potency entry is “inactive”. For `Nc1ncnc2nc[nH]c12`, the Potency entry was “inactive”.

As for `C[C@]12CCC(=O)C=C1CC[C@@H]1[C@@H]2C(=O)C[C@@]2(C)[C@H]1CC[C@]2(O)C(=O)CO`, the Potency result was “inactive”. As for `CCC(C)OC(=O)c1ccc(O)cc1` (stereo not given), the Potency entry is “inactive”. Regarding `COc1c(Cl)c(Cl)c(Cl)c(Cl)c1Cl`, the Potency result was “inactive”. Consider `CC(C)OC=O`, for which the Potency result was “inactive”. For `COC(=O)CCC(=O)OC` the value was “inactive”; for `CN(C)CCC=C1c2ccccc2CCc2ccccc21`, 43.7 µM (active) and 38.9 µM (active) and 29.8 µM (active); for `CC1=CCC(C(C)(C)O)CC1` (stereo not given), “inactive”.

As for `Clc1nc(Cl)c(Cl)c(Cl)c1Cl`, the Potency entry is “inactive”. Turning to `COC(=O)c1ccccc1`, the Potency result was “inactive”. In the case of `Cc1ccc2c(n1)Oc1ccc(C(C)C(=O)OCC(=O)N(C)C)cc1C2` (stereo not given), the Potency entry was “inactive”. As for `CNCCCC12CCC(c3ccccc31)c1ccccc12`, the Potency is 17.4 µM (active) and 29.8 µM (active).

`c1ccc2c(c1)Oc1ccccc1S2`: the Potency entry is “inactive”. Take `CC(C)OB(OC(C)C)OC(C)C`: the Potency entry was “inactive”.

Regarding `CCCCC/C=C/C=C/C=O`, the Potency result was “inactive”. `CCC(C)c1ccccc1O` (stereo not given): the Potency result is “inactive”. Regarding `c1ccc2sc(SSN3CCOCC3)nc2c1`, the Potency is 15.5 µM (active). For the compound `O=C(/C=C/C=C/c1ccc2c(c1)OCO2)N1CCCCC1`, the Potency result was “inactive”. Take `CN(C)C(=N)N=C(N)N`: the Potency result is “inactive”. `CCOCCOCCO`: the Potency result was “inactive”. As to `NC=O`, the Potency entry was “inactive”. In the case of `CCCCC(CC)COP(=O)(OCC(CC)CCCC)OCC(CC)CCCC` (stereo not given), the Potency entry is “inactive”. For `Nc1ccc(Cl)cc1Cl`, the Potency result was “inactive”. Turning to `O=C(COc1ccc(Cl)cc1)N1CCN(Cc2ccc3c(c2)OCO3)CC1`, the Potency entry is “inactive”. `Cc1cccc([N+](=O)[O-])c1C`: the Potency entry was “inactive”. As for `Cc1cc2nc3c(=O)[nH]c(=O)nc-3n(C[C@H](O)[C@H](O)[C@H](O)CO)c2cc1C`, the Potency entry is “inactive”. `c1ccc(Nc2ccccc2)cc1`: the Potency entry was “inactive”.

`OC[C@H]1O[C@@H]2O[C@H]3[C@H](O)[C@@H](O)[C@@H](O[C@H]4[C@H](O)[C@@H](O)[C@@H](O[C@H]5[C@H](O)[C@@H](O)[C@@H](O[C@H]6[C@H](O)[C@@H](O)[C@@H](O[C@H]7[C@H](O)[C@@H](O)[C@@H](O[C@H]8[C@H](O)[C@@H](O)[C@@H](O[C@H]1[C@H](O)[C@H]2O)O[C@@H]8CO)O[C@@H]7CO)O[C@@H]6CO)O[C@@H]5CO)O[C@@H]4CO)O[C@@H]3CO`: the Potency entry is “inactive”. For the compound `O=CCc1ccccc1`, the Potency entry was “inactive”. With `O=[N+]([O-])c1ccc2c(c1)Cc1ccccc1-2`, the Potency result was “inactive”.

With `O=c1oc(=O)c2cc3c(=O)oc(=O)c3cc12`, the Potency entry was “inactive”. For `CCCCC(CC)COC(=O)c1ccc(N(C)C)cc1` (stereo not given) the value was “inactive”; for `O=P(O)(O)O`, “inactive”; for `COc1cc([C@@H]2c3cc4c(cc3[C@H](O)[C@H]3COC(=O)[C@H]23)OCO4)cc(OC)c1OC`, “inactive”. Consider `Cc1[nH]c(=O)c(C#N)cc1-c1ccncc1`, for which the Potency entry is “inactive”.

On to `COC(=O)C1=C(C)NC(C)=C(C(=O)OCCN(C)Cc2ccccc2)C1c1cccc([N+](=O)[O-])c1` (stereo not given), for which the Potency was 24.4 µM (active) and 26.6 µM (active).

As for `COc1cccc2c1C(=O)c1c(O)c3c(c(O)c1C2=O)C[C@@](O)(C(=O)CO)C[C@@H]3O[C@H]1C[C@H](N)[C@H](O)[C@H](C)O1`, the Potency entry was “inactive”.
